Bioassay records as filed in PubChem BioAssay.
This is a sample that favours compounds with a hit; in the whole collection about 7.9% have one here.
HCV inh = qHTS Assay for Inhibitors of Hepatitis C Virus (HCV) | AID 651820, 2012 | Huh7.5.1 HCVcc-Cre infection, luciferase reporter, 44 h | Potency, µM (doses to about 41.8 µM), actives largely listed as inhibitors | hit rate 3.4% among 340,000; active = well fitted inhibition curve with a large enough effect; inconclusive = small, poorly fitted or top-dose-only effect, or another doubt; inactive = no such curve, though single readings can be large or run the other way
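1,000 cells/well; 4 h culture; + compound; + HCVcc-Cre (~0.5 moi); 44 h; luciferase substrate, RT 15 min; read 15 sec.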
Marburg entry inh = qHTS for inhibitors of binding or entry into cells for Marburg Virus | Potency, µM (doses to about 37.8 µM), actives largely listed as inhibitors | AID 540276, 2011 | Marburg virus pseudotyped entry inhibition, cell reporter | hit rate 1.8% among 300,000; calls by dose curve; tested in HEK293 cells
FMDV inh = High Throughput Screening for Foot and Mouth Disease Virus Antivirals. AID 1159524, 2015. FMDV antiviral cell-based qHTS. Potency, µM (series often up to 57.9 µM), actives largely listed as inhibitors. hit rate 1.2% among 410,000; calls by dose curve; tested in HEK293T cells; note: read-out not given here; nearly all actives have a fitted effect of over 45% in size
LASV entry inh = qHTS for Inhibitors of binding or entry into cells for Lassa Virus; Potency, µM (doses to about 37.9 µM), hits mostly inhibitors; hit rate 1.2% among 300,000; Lassa virus pseudotype entry inhibition, cell reporter; calls by dose curve; tested in HEK293 cells; note: nearly all actives have a fitted effect of over 50% in size
HCMV inh = qHTS Assay for inhibitors of the human cytomegalovirus (HCMV); HFF cells, HCMV-luciferase reporter, 72 h; hits give low values; activity change, negative = inhibition, % at 57.5 µM; hit rate 4.5% among 410,000; in the data active = activity change below about -60%; inconclusive = no clear call, values can overlap the other calls; inactive = above about -39%
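Luciferase read-out from HCMV-luciferase-infected HFFs (MOI 1 PFU/cell) 72 h post infection at 37C; compounds added after 16 h cell attachment; activity normalized between buffer-only basal and Salinomycin (10uM) inhibitor controls.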
Large screens that a line does not name were inactive.

Cc1cc(=O)[nH]c(N/N=C/c2c(C)nn(-c3ccccc3)c2C)n1	none
Cc1ccc(NC(=O)Cn2nnc(-c3ccccc3NC(=O)c3cccs3)n2)cc1	HCV inh inconclusive, Marburg entry inh inconclusive, LASV entry inh 0.58µM, HCMV inh inconclusive
COC(=O)c1cccc(NC(=O)NC(=O)c2ccc(Cl)cc2)c1	Marburg entry inh inconclusive, LASV entry inh inconclusive
CCOc1cc(/C=C2/SC(=Nc3ccccc3)N(Cc3cccnc3)C2=O)ccc1OCC#N	HCV inh inconclusive, Marburg entry inh inconclusive, FMDV inh inconclusive, LASV entry inh inconclusive, HCMV inh -60.2
CCC(=O)N1CCc2cc(S(=O)(=O)CCC(=O)NCc3ccccc3Cl)ccc21	Marburg entry inh inconclusive (no result: HCV inh)
C#CCOCCOCCOCCNc1nc(N2CCOCC2)nc(N2CCN(C(=O)CCCCCCCCCCNC(=O)[C@H](CO)n3cc(CCCCCN)nn3)CC2)n1	none (no result: Marburg entry inh, LASV entry inh)
Cc1ccc(S(=O)(=O)Nc2ccc(C(=O)Nc3ccncc3)cc2)cc1	Marburg entry inh inconclusive
O=C(/C=C/Nc1ccc(Nc2ccccc2)cc1)c1cccs1	LASV entry inh inconclusive
CCOC(=O)C1=C(C)N=c2s/c(=C\c3ccc(O)c([N+](=O)[O-])c3)c(=O)n2C1c1ccccc1OC (stereo not drawn)	FMDV inh inconclusive, HCMV inh inconclusive
O=C(NCCCN1CCOCC1)c1cc2c(=O)[nH]c3ccccc3c2s1	Marburg entry inh 10µM
CC12CCC(=O)N1C(C(=O)NNC(=O)c1ccccc1Cl)CS2 (stereo not drawn)	HCMV inh -90 (no result: Marburg entry inh, LASV entry inh)
Cc1ccc(NC(=O)COC(=O)C2CCN(c3ccc(C(F)(F)F)cn3)CC2)cc1	HCMV inh -73.5 (no result: Marburg entry inh, LASV entry inh)
CCOC(=O)c1sc(NC(=O)CSc2nncn2C)nc1C	none
Cc1ccc(CCNC(=O)CN2C(=O)COc3ccc(S(=O)(=O)N4CCC(C)CC4)cc32)cc1	HCV inh inconclusive, HCMV inh inconclusive (no result: Marburg entry inh)
Cc1ccc(C(=O)N(Cc2cc3cccc(C)c3nc2N(C)C)CC2CCCO2)cc1 (stereo not drawn)	none (no result: HCV inh, Marburg entry inh, LASV entry inh, HCMV inh)
COc1ccc(Br)cc1-c1noc(-c2ccccc2)n1	none
N#Cc1cccc(NC(=O)N2CC[C@@]3(CCCN(S(=O)(=O)c4ccccc4)C3)C2)c1	none (no result: HCV inh, Marburg entry inh, LASV entry inh, HCMV inh)
Oc1cc2c(cc1C(c1ccc(Cl)c(Cl)c1)N1CCCC1)OCO2 (stereo not drawn)	Marburg entry inh inconclusive, FMDV inh inconclusive, HCMV inh -97.0
O=C(NC(=O)c1cc([N+](=O)[O-])ccc1Cl)C1=C(N2CCCC2)COC1=O	HCV inh inconclusive, FMDV inh 20µM (no result: Marburg entry inh, LASV entry inh)
COC(=O)c1cc(NC(=O)c2ccc(-c3ccccc3)cc2)ccc1Cl	HCV inh 10µM, Marburg entry inh inconclusive, LASV entry inh inconclusive
C#CCOCCOCCOCCNc1nc(N2CCN(C(=O)CCCCCCCCCCNC(=O)Cn3cc(CCCCCN)nn3)CC2)nc(N2CCN(C(=O)CCCCCCCCCCNC(=O)[C@H](CO)n3cc(CCCCCN)nn3)CC2)n1	HCV inh 32µM (no result: Marburg entry inh, LASV entry inh, HCMV inh)
CCCCC[C@H]1C[C@@H](CC#CCN2CCOCC2)C(=O)O1	none (no result: HCV inh, FMDV inh, LASV entry inh, HCMV inh)
CCCCNC(=O)c1nc2cc(C)c(C)cc2nc1-c1cccc(OC)c1	none (no result: HCV inh, Marburg entry inh, FMDV inh, LASV entry inh)
Cc1nn(-c2ccccc2)c(C)c1/C=N/Nc1nc2ccccc2[nH]1	HCV inh inconclusive, Marburg entry inh 12.6µM, FMDV inh inconclusive, LASV entry inh inconclusive, HCMV inh inconclusive
Cc1ccccc1CN1C(=O)c2ccccc2S(=O)c2ccc(C(=O)NCc3ccco3)cc21 (stereo not drawn)	none (no result: HCV inh)
C(=N\Nc1nc2ccccc2[nH]1)/c1cccs1	Marburg entry inh inconclusive
CS(=O)(=O)N1CCN(c2ccccc2NC(=O)c2ccc(-c3ccc(Cl)cc3Cl)o2)CC1	Marburg entry inh inconclusive, LASV entry inh inconclusive
Cc1ccc(CNS(=O)(=O)c2ccc3[nH]c4c(c3c2)CCCCC4)cc1	none (no result: HCV inh, Marburg entry inh)
COc1ccc(NC(=O)Cn2nnc(-c3ccccc3NS(=O)(=O)c3ccc(OC)cc3)n2)cc1	HCV inh 11µM, Marburg entry inh inconclusive, LASV entry inh inconclusive
Cc1onc(-c2ccccc2)c1C(=O)c1c[nH]c(C(=O)NCc2ccncc2)c1	HCV inh inconclusive, FMDV inh inconclusive, HCMV inh inconclusive
CCC(=O)N1CCc2cc(Br)c(S(=O)(=O)CCC(=O)NCCc3ccccc3)cc21	none
CN1CCc2nc(SCc3ccc(Cl)cc3)c(C#N)c(-c3cccs3)c2C1	HCV inh inconclusive, HCMV inh -108.8
CN(C)CCCNC(=O)c1cc2sc3ccccc3c2s1	HCV inh 10µM, Marburg entry inh inconclusive
N#CC1c2ccccc2C=CN1C(=O)N(c1ccccc1)c1ccccc1 (stereo not drawn)	HCV inh inconclusive, Marburg entry inh inconclusive, FMDV inh 32µM, LASV entry inh inconclusive
S=C(NCCCN1CCOCC1)Nc1cccc(Cl)c1	LASV entry inh 13µM
COC(=O)c1cc(NC(=O)Nc2cccc(Cl)c2)ccc1Cl	HCV inh 10µM, Marburg entry inh inconclusive, LASV entry inh inconclusive, HCMV inh -99 (no result: FMDV inh)
O=C(NN=Cc1ccc(N(CCCl)CCCl)cc1)c1cccnc1	HCV inh inconclusive, Marburg entry inh 5.6µM, LASV entry inh inconclusive
CCOc1ccccc1C(=O)N1c2ccccc2Sc2ccccc21	HCV inh 11.2µM, Marburg entry inh inconclusive, LASV entry inh inconclusive
CC1Sc2ccc(C(=O)Nc3ncccc3O)cc2NC1=O (stereo not drawn)	Marburg entry inh 10µM, LASV entry inh inconclusive
O=C(Nc1ccc(-c2ccccc2)cc1)c1ccccc1	none (no result: Marburg entry inh, LASV entry inh)
O=C(NN=Cc1ccc(N(CCCl)CCCl)cc1)c1cccc([N+](=O)[O-])c1	HCV inh inconclusive, Marburg entry inh inconclusive, LASV entry inh inconclusive
O=C(CN(c1cc(Cl)ccc1Cl)S(=O)(=O)c1ccccc1)N1CCOCC1	none
COc1ccccc1C(=O)N1c2ccccc2Sc2ccccc21	HCV inh inconclusive, Marburg entry inh inconclusive, LASV entry inh inconclusive, HCMV inh -72.7
CC1(C)CC(=O)C2=C(C1)OC(N)=C(C#N)C2C#Cc1ccccc1 (stereo not drawn)	Marburg entry inh inconclusive, FMDV inh inconclusive
CCCn1c(/C=N/Nc2nc3ccccc3[nH]2)nc2ccccc21	HCV inh inconclusive, Marburg entry inh inconclusive, FMDV inh inconclusive, LASV entry inh 12.6µM, HCMV inh -99.5
CCN(CC)c1ccc(/C=N/Nc2nc3ccccc3[nH]2)cc1	HCV inh 12.6µM, Marburg entry inh 8.2µM, LASV entry inh 8.2µM (no result: HCMV inh)
COc1ccc2nc(C)cc(N/N=C/c3cccc(OC)c3O)c2c1	HCV inh inconclusive, Marburg entry inh inconclusive, LASV entry inh inconclusive
Cc1ccc(C)c(OCC(=O)N/N=C/c2c(C)nn(-c3ccccc3)c2Cl)c1C	HCV inh inconclusive, LASV entry inh inconclusive, HCMV inh -67.8
O=C(Cn1ncc(Cl)c(Cl)c1=O)NC(=O)NC1CCCCC1	HCV inh 0.63µM, Marburg entry inh 11µM, FMDV inh 35µM, LASV entry inh inconclusive, HCMV inh -94
CN1CCN(c2ccccc2NC(=O)c2ccc(-c3ccc(Cl)cc3Cl)o2)CC1	HCV inh 10µM, Marburg entry inh inconclusive, FMDV inh inconclusive, LASV entry inh inconclusive
CC[C@@H](C)[C@H]1O[C@]2(CC[C@H]1C)C[C@@H]1C[C@@H](CC=C(C)[C@@H](O[C@H]3C[C@H](OC)[C@@H](O[C@H]4C[C@H](OC)[C@@H](O)[C@H](C)O4)[C@H](C)O3)[C@@H](C)C=CC=C3CO[C@@H]4[C@H](O)C(C)=C[C@@H](C(=O)O1)[C@]34O)O2	Marburg entry inh 10µM, LASV entry inh 2.6µM (no result: HCV inh, FMDV inh, HCMV inh)
CN1C[C@@H]2[C@@H]3C(=O)N(Cc4ccccc4)C(=O)[C@@H]3[C@](Cc3ccccc3)(C1=O)N2C(=O)c1ccc(Cl)cc1	none (no result: Marburg entry inh, LASV entry inh)
